Experimental data from the supplement of paper PMC10849652.
About 7,900 targets were measured; listed, in parts, are those with a hit and a random draw of the rest. About 0.6% of all pairs of compound and target were hits.

Assays:
Experiment in all cases: log2 fold change, soluble protein after heating vs DMSO (PISA); higher = thermal stabilisation; K562 cells, 10 uM, 30 min; active = over 0.2 and 3.5 SD of the protein, either way, in both replicates (recomputed)
[1] = compound: CS(=O)(=O)c1ccc(-c2cnc(N)c(C(=O)Nc3ccccc3)n2)cc1
Summary of the method: (§1)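 K562 cells at 2×10^6 cells/mL were exposed to 10 μM compound for 30 min, then aliquots were heated for 3 min across 48°C-58°C, pooled, and extracted in PBS containing 0.5% NP-40 at 4°C. The supernatant after 21,000xg for 90 min was taken as soluble protein and measured by TMTpro 16plex LC-MS/MS with channel sums equalised. Thermal stability is reported relative to control samples, with values from duplicates. Fold changes are given on a log2 scale.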

[2] = compound: C[C@@H](Oc1cc(-c2cnn(C3CCNCC3)c2)cnc1N)c1c(Cl)ccc(F)c1Cl [crizotinib]
Summary of the method: as §1

[3] = compound: C[C@H](C1=CC=C(C=C1)C(=O)NC2=C3C=CNC3=NC=C2)N
Summary of the method: as §1

[4] = compound: C[C@H](Nc1ncnc2nc[nH]c12)c1cc2cccc(Cl)c2c(=O)n1-c1ccccc1 [duvelisib]
Summary of the method: as §1

[5] = compound: Cc1cc(Nc2cc(CN3CCOCC3)c3nc(C)c(Cc4ccc(Cl)cc4F)n3n2)n[nH]1 [gandotinib]
Summary of the method: as §1

[6] = compound: Cc1cc(Nc2cc(N3CCN(C)CC3)nc(Sc3ccc(NC(=O)C4CC4)cc3)n2)n[nH]1 [tozasertib]
Summary of the method: as §1

[7] = compound: Cc1cc(SCc2sc(-c3ccc(C(F)(F)F)cc3)nc2C)ccc1OCC(=O)O
Summary of the method: as §1

[8] = compound: Cc1ccc(-n2nc(C(C)(C)C)cc2NC(=O)Nc2ccc(OCCN3CCOCC3)c3ccccc23)cc1 [doramapimod]
Summary of the method: as §1

[9] = compound: Cc1ccc(C(=O)N(CCCN)[C@@H](c2nc3cc(Cl)ccc3c(=O)n2Cc2ccccc2)C(C)C)cc1 [ispinesib]
Summary of the method: as §1

[10] = compound: C[C@@H]1COCCN1C2=NC(=NC(=C2)C3(CC3)S(=O)(=O)C)C4=C5C=CNC5=CC=C4
Summary of the method: as §1

Measured: log2 fold change

DHRS13 (UniProt Q6UX07)
Chain of UniProt Q6UX07 (Q6UX07 whole entry, looked up): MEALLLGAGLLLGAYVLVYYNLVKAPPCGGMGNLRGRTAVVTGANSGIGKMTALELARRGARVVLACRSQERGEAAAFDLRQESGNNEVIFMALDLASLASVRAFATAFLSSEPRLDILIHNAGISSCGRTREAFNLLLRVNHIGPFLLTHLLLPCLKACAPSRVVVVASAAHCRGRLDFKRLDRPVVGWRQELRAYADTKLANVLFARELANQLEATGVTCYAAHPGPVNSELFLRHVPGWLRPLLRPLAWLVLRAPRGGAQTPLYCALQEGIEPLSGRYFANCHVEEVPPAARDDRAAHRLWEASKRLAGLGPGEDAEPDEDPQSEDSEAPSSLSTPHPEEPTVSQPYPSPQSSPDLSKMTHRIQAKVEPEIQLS
inactive: [1] 0.107 | [2] 0.127 | [3] 0.058 | [4] -0.013 | [5] 0.064 | [6] 0.104 | [7] 0.139 | [8] 0.123 | [9] -0.034

DNM2 isoform 4 (UniProt P50570)
inactive: [1] -0.302 | [2] -0.087 | [10] -0.039 | [3] -0.087 | [4] 0.159 | [5] 0.126 | [7] 0.5 | [8] -0.203 | [9] 0.092

FAM3A (UniProt P98173)
inactive: [1] 0.01 | [2] -0.071 | [10] 0.07 | [3] 0.01 | [4] 0.006 | [5] 0.014 | [6] -0.025 | [7] -0.075 | [8] 0.009 | [9] -0.065

CYP51A1 (UniProt Q16850)
Chain of UniProt Q16850 (Q16850 whole entry, looked up): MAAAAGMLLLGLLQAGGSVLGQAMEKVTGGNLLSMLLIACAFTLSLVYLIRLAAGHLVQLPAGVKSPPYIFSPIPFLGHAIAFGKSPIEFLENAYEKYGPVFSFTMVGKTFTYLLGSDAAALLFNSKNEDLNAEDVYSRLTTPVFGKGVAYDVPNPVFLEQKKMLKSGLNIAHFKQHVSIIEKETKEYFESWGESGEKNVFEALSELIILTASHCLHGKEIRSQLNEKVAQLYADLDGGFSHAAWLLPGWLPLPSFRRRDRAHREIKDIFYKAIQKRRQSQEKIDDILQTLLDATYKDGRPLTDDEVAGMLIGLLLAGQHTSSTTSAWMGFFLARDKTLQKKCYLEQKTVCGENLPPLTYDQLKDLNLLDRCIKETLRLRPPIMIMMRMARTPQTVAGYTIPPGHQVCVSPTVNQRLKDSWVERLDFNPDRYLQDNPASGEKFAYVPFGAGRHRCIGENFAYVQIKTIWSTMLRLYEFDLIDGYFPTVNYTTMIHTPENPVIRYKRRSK
inactive: [1] 0.028 | [2] 0.12 | [10] -0.162 | [3] 0.147 | [4] -0.075 | [5] -0.111 | [6] -0.031 | [7] 0 | [8] 0.156 | [9] 0.117

FAM207A (UniProt Q9NSI2)
Chain of UniProt Q9NSI2 (Q9NSI2 whole entry, looked up): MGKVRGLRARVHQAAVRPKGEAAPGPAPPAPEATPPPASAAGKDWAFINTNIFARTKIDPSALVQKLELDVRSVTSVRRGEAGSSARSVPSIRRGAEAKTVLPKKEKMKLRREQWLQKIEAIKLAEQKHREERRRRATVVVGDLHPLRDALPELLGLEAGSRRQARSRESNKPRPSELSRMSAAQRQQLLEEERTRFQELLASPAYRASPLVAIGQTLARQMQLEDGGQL
inactive: [1] 0.009 | [2] 0.075 | [10] 0.08 | [4] 0.128 | [5] -0.039 | [6] 0.053 | [7] -0.098 | [8] 0.101 | [9] -0.077

EIF3J isoform 2 (UniProt O75822)
inactive: [1] 0.035 | [2] 0.049 | [10] -0.043 | [4] 0.161 | [6] -0.136 | [7] -0.038 | [8] 0.011

CUX1 isoform 2 (UniProt Q13948)
Chain of UniProt Q13948 (Q13948 whole entry, looked up): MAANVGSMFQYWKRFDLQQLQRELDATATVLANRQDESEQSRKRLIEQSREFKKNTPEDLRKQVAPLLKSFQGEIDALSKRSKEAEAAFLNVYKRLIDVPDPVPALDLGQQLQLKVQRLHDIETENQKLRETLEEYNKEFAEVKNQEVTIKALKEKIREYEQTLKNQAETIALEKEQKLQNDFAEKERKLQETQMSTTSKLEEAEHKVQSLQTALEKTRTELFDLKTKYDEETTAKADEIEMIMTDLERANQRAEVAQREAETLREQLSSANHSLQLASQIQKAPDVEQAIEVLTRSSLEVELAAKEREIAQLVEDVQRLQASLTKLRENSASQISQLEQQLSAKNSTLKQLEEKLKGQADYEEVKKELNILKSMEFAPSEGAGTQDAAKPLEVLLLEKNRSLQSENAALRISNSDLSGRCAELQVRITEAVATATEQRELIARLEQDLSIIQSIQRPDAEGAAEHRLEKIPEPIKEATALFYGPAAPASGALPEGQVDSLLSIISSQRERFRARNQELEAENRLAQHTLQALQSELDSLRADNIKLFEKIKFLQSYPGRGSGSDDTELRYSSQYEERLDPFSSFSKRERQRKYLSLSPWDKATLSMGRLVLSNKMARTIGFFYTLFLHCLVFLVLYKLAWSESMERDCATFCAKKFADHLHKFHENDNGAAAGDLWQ
inactive: [1] -0.217 | [2] -0.063 | [10] 0.029 | [3] -0.063 | [4] 0.029 | [5] -0.046 | [6] -0.029 | [7] 0.002 | [8] -0.015 | [9] -0.008

FAM83D (UniProt Q9H4H8)
Chain of UniProt Q9H4H8 (Q9H4H8 whole entry, looked up): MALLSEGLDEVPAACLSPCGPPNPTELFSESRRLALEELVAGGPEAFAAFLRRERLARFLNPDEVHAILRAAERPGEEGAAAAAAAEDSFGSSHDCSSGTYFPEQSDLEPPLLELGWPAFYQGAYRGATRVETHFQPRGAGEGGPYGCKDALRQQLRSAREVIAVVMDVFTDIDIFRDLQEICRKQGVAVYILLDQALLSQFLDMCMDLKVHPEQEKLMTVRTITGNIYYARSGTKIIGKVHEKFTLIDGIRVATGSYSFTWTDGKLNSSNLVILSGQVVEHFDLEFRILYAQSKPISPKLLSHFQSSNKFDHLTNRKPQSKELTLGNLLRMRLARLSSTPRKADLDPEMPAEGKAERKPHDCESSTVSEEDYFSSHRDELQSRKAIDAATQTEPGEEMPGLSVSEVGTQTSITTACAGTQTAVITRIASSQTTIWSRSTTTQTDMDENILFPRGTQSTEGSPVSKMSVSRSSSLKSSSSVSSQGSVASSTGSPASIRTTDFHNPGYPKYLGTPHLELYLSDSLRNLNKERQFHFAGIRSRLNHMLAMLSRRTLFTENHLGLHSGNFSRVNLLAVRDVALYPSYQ
inactive: [1] -0.018 | [2] -0.061 | [10] 0.021 | [3] 0.014 | [4] 0.001 | [6] 0.025 | [7] 0.08 | [8] -0.009 | [9] 0.064
active: [5] -0.308

DTWD2 (UniProt Q8NBA8)
Chain of UniProt Q8NBA8 (Q8NBA8 whole entry, looked up): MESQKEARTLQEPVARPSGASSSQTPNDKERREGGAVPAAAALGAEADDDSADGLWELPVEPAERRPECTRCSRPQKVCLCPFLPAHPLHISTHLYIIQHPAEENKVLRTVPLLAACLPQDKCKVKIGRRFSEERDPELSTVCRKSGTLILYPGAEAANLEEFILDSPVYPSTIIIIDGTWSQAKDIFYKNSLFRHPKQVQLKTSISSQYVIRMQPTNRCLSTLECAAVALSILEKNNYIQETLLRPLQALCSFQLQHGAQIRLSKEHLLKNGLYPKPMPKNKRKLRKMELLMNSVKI
inactive: [1] 0.06 | [2] 0.133 | [10] 0.137 | [3] -0.103 | [4] -0.036 | [5] 0.027 | [6] -0.019 | [7] 0 | [8] 0.009 | [9] -0.092

CTNNB1 (UniProt P35222)
inactive: [2] 0.024 | [10] -0.087 | [3] -0.102 | [4] 0.086 | [5] 0.336 | [6] 0.03 | [7] -0.024 | [8] 0.047 | [9] 0.078
active: [1] 0.666

FAM193B (UniProt Q96PV7)
Chain of UniProt Q96PV7 (Q96PV7 whole entry, looked up): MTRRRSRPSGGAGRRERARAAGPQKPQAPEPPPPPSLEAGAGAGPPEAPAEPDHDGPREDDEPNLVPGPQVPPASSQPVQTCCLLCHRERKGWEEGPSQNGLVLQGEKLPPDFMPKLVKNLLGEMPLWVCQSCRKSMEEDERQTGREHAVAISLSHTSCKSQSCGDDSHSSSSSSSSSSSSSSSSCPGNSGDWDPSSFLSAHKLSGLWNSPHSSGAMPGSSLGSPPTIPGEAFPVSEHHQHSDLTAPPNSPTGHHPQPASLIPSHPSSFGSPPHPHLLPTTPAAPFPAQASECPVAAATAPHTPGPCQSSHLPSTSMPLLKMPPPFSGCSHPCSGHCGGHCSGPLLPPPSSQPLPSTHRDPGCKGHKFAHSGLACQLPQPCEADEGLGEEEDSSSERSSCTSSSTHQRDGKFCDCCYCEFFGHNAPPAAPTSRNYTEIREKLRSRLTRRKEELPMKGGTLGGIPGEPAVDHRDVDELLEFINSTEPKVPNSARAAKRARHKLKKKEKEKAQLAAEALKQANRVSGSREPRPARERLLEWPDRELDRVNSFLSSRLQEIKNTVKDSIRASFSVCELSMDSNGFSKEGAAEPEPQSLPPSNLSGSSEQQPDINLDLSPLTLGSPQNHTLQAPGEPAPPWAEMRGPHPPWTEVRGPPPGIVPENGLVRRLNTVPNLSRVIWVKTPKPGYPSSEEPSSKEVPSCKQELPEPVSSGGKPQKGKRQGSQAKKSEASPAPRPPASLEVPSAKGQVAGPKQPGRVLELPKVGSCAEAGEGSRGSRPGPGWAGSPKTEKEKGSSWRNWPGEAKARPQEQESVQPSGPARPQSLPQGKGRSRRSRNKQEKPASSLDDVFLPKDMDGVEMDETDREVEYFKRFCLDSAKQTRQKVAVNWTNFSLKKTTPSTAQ
inactive: [1] -0.065 | [2] -0.081 | [10] -0.097 | [3] 0.348 | [4] -0.18 | [6] 0.062 | [7] -0.189 | [8] -0.046

DMAC1 (UniProt Q96GE9)
inactive: [1] 0.023 | [2] 0.034 | [10] 0.037 | [3] 0.005 | [4] 0.166 | [5] -0.087 | [6] -0.153 | [7] -0.22 | [8] 0.066 | [9] -0.108

FAM118B (UniProt Q9BPY3)
Chain of UniProt Q9BPY3 (Q9BPY3 whole entry, looked up): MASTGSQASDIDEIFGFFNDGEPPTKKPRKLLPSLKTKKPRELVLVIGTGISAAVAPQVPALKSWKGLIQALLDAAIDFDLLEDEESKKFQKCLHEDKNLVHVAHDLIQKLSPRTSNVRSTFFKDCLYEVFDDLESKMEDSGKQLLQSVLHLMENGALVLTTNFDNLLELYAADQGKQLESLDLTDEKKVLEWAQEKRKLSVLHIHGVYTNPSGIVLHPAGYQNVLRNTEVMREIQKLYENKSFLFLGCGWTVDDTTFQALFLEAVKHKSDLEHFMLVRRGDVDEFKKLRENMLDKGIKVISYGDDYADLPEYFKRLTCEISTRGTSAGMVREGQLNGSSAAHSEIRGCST
inactive: [1] 0.099 | [2] -0.169 | [10] -0.007 | [3] 0.107 | [5] -0.101 | [6] 0.019 | [8] -0.003 | [9] 0.046

DCAF13 (UniProt Q9NV06)
inactive: [1] -0.086 | [2] 0.067 | [3] 0.273 | [4] -0.105 | [5] 0.221 | [6] 0.007 | [7] -0.033 | [8] 0.173 | [9] -0.1
active: [10] -0.538

DNAJC24 (UniProt Q6P3W2)
inactive: [1] -0.054 | [2] 0.055 | [10] -0.031 | [3] -0.004 | [4] -0.028 | [6] 0.05 | [7] -0.024 | [8] 0.038 | [9] 0.01

EIF4A1 (UniProt P60842)
inactive: [1] -0.055 | [2] -0.058 | [10] 0.03 | [3] -0.015 | [4] 0.007 | [5] -0.206 | [6] -0.008 | [7] 0.047 | [8] 0.025 | [9] -0.11

DCP2 (UniProt Q8IU60)
inactive: [1] -0.211 | [10] 0.119 | [3] 0.009 | [4] -0.049 | [6] 0.219 | [7] 0.095 | [8] 0.147 | [9] -0.045
active: [2] 0.779

CTSB (UniProt P07858)
inactive: [1] 0.048 | [10] 0.057 | [3] -0.042 | [4] 0.016 | [5] 0.006 | [6] -0.006 | [7] 0.015 | [8] -0.014
active: [2] -0.508 | [9] -0.403

DDX5 (UniProt P17844)
inactive: [1] 0.035 | [2] -0.16 | [10] 0.135 | [3] 0.125 | [4] 0.041 | [5] -0.016 | [6] 0.012 | [7] 0.165 | [8] -0.044 | [9] 0.052

EEF1A1 (UniProt P68104)
inactive: [1] 0.081 | [2] 0.001 | [10] -0.022 | [3] -0.474 | [4] -0.048 | [6] -0.139 | [7] -0.004 | [8] -0.062 | [9] 0.115

ENTPD7 (UniProt Q9NQZ7)
inactive: [1] 0.256 | [2] 0.084 | [10] -0.037 | [4] -0.178 | [6] 0.185 | [7] 0.014 | [8] 0.025

EZH2 isoform 2 (UniProt Q15910)
inactive: [1] -0.012 | [2] -0.196 | [10] -0.039 | [3] 0.072 | [4] -0.112 | [6] -0.12 | [7] 0.279 | [8] 0.095

DDB1 (UniProt Q16531)
inactive: [1] 0.005 | [2] 0.033 | [10] 0.026 | [3] -0.039 | [4] 0.02 | [5] -0.028 | [6] -0.013 | [7] -0.037 | [8] -0.033 | [9] 0.009

DCAF10 (UniProt Q5QP82)
inactive: [1] 0.036 | [2] 0.007 | [10] 0.037 | [3] 0.017 | [4] -0.046 | [5] -0.15 | [6] 0.007 | [7] -0.098 | [8] 0.055 | [9] -0.059

DDX27 (UniProt Q96GQ7)
inactive: [1] -0.039 | [2] -0.037 | [10] -0.064 | [3] 0.37 | [4] -0.145 | [5] 0.073 | [6] -0.12 | [7] 0.071 | [8] 0.135 | [9] 0.004

DHRS7B (UniProt Q6IAN0)
Chain of UniProt Q6IAN0 (Q6IAN0 whole entry, looked up): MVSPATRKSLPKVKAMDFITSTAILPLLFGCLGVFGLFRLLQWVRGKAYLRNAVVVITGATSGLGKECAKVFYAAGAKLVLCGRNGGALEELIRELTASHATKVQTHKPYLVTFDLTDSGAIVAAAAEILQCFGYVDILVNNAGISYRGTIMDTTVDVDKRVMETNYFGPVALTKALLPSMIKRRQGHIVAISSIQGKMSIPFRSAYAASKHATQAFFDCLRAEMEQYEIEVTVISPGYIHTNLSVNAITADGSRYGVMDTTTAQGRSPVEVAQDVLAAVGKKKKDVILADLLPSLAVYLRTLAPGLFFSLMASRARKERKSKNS
inactive: [1] 0.066 | [2] 0.194 | [10] 0.003 | [3] -0.08 | [4] 0.097 | [5] -0.232 | [6] 0.033 | [7] 0.105 | [8] -0.006
active: [9] 0.367

DHRS1 (UniProt Q96LJ7)
Chain of UniProt Q96LJ7 (Q96LJ7 whole entry, looked up): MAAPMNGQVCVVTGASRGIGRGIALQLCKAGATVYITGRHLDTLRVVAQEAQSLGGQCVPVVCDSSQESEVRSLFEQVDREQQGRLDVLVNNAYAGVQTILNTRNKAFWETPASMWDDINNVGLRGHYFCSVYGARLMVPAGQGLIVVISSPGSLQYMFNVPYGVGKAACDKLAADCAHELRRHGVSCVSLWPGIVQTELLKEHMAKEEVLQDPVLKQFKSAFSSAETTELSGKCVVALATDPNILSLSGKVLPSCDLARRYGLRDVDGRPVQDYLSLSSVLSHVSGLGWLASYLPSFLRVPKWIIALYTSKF
inactive: [1] 0.009 | [2] 0.248 | [10] 0.089 | [3] -0.028 | [4] 0.438 | [5] 0.297 | [6] 0.009 | [7] 0.571 | [8] 0.557 | [9] 0.247

ELAC1 (UniProt Q9H777)
Chain of UniProt Q9H777 (Q9H777 whole entry, looked up): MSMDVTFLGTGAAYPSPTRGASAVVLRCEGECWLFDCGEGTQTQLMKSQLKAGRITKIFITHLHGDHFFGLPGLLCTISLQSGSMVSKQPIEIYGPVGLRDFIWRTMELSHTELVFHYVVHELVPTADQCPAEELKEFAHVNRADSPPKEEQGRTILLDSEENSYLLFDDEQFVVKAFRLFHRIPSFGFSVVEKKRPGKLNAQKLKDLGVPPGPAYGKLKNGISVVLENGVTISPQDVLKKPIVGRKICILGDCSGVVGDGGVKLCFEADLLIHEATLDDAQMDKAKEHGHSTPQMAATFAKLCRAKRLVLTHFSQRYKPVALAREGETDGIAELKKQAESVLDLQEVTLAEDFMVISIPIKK
inactive: [1] -0.045 | [2] 0.011 | [10] -0.13 | [3] -0.137 | [4] 0.062 | [5] -0.021 | [7] 0.004 | [8] 0.007

DUS2 (UniProt Q9NX74)
inactive: [1] -0.017 | [2] 0.048 | [10] 0.084 | [3] 0.045 | [4] 0.012 | [5] 0.036 | [6] -0.013 | [7] 0.062 | [8] -0.006 | [9] 0.097
